The entries come from a sample that favours hits as a whole.
Pf Dd2 inh = Plasmodium falciparum Dd2 growth inhibition; P. falciparum Dd2 growth, SYBR Green, 72 h; Potency, µM (series often up to 28.9 µM), inactives show top-dose activity, negative = inhibition, actives largely listed as inhibitors; 120,000 compounds, 4.3% hits; AID 1347417; active means well fitted inhibition curve with a large enough effect;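 further: plate controls were DMSO vehicle for no effect and reference drug for full effect; nearly all actives have a fitted effect of over 65% in size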
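Infected erythrocytes (Dd2, 0.3% parasitemia, 2.5% hematocrit final) are added to compound in RPMI-1640/Albumax II medium, grown 72 h at 37C in low oxygen, then lysed with saponin/Triton-X containing SYBR Green and read by fluorescence.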
* hit, by the source's call; i = inactive; [ ] = another dose, or the depositor's remark. Potency means the concentration at half of the fitted maximal effect.

SMILES	Pf Dd2 inh
O=C(NCC(F)(F)F)c1cc(C2CC2)nc2c1c(C1CCCN1)nn2-c1ccccc1 (stereo not given)	8.9µM*
Cc1noc(C)c1S(=O)(=O)N1CCC(N2CC(OCC3CC3)C23CCCCC3)CC1 (stereo not given)	-13%
COc1ccc(-c2nc(C)nc3c2CN([S+](=O)([O-])c2cccc(OC)c2)CC3)cc1	-7%
O=C(COc1ccc2nncn2n1)N1CCCC(c2ccn[nH]2)C1 (stereo not given)	14%
CCN(CC)C(=O)C[C@@H]1CCNC[C@@H]1Cc1cc(-c2ccccn2)on1	-17%[44.1 µM]
O=C(c1ccc(C(F)(F)F)cc1)N1CCn2c(nnc2-c2ccncc2)C1	10%
CC[C@H]1CN(S(=O)(=O)c2ccc(OC)cc2)CC[C@H]1CC(=O)NCc1cccnc1	i
COc1ccc(CNC(=O)CSc2ncc3c(n2)-c2cc(Cl)ccc2N(Cc2ccccc2)S3(=O)=O)cc1	-29%
CSc1ccc(-c2nc(CN3CCCC(CO)C3)c(C)o2)cc1 (stereo not given)	i
Cc1ccc(C)c(N2CCN(C(=O)CCNS(=O)(=O)c3ccc4c(c3)CCN4C(=O)C3CC3)CC2)c1	-1%
O=C(c1ccccc1)N1CCC(Oc2ccccc2)C1 (stereo not given)	-4%
CCN(CC1CCCO1)C(=O)c1ccccc1OC1CCN(C(=O)c2cccnc2)CC1 (stereo not given)	-22%
O=C(NCc1ccncc1)C1CN(Cc2cccc(Br)c2)CC12CCOCC2 (stereo not given)	3.5µM*
COCC(=O)NC1CCC12CCN(C(=O)c1ccoc1)CC2 (stereo not given)	8%
CN(C)c1ccc(-c2nnnn2[C@H]2CO[C@H]3[C@@H]2OC[C@H]3OCc2ccccc2)cc1	i
CC1(C)[C@H](Cc2cc(COc3ccccc3)on2)C[C@@H]1NC(=O)C1CCCC1	i
O=C1NC2(CCCN(Cc3ccncc3)C2)COc2ccccc21 (stereo not given)	-21%[44.1 µM]
COc1cccc(CN2CCOC[C@H](Oc3ccc(C(F)(F)F)cc3)C2)c1	-23%[44.1 µM]
COc1ccc(-c2noc([C@@H]3CCCN3C(=O)c3ccc(C(C)(C)C)cc3)n2)cc1	i
Cc1cnc(CC2CCN(C(=O)Nc3ccccc3F)C2)n1C(C)C (stereo not given)	i
CCN(CC)C(=O)C[C@@H]1CCNC[C@@H]1Cc1cc(-c2ccc(C(C)(C)C)cc2)on1	4.5µM*
O=C(c1ccccc1F)N1CCn2c(nn(-c3ccc([N+](=O)[O-])cc3)c2=O)C1	16%
O=C(NC1CCCC1)c1ccc(CSc2nc3cccnc3n2Cc2cccc(F)c2)cc1	-10%
CC(=O)N[C@@H]1CN(Cc2ccc(OC(C)C)cc2)C[C@H]1CO	21%
NC(=O)CN1C(=O)CO[C@H]2CN(Cc3ccc(Cl)cc3)C[C@H]21	-16%[44.1 µM]
SMILES	Pf Dd2 inh
COc1ccccc1CNC[C@H]1Cn2c(-c3cccc(Cl)c3)cnc2CO1	13µM*
O=C(c1ccc2c(c1)OCO2)N1CCC(N2CCOCC2=O)CC1	4%
CCc1cccc(C)c1Nc1c(-c2ccccc2)nc2sccn12	-9%
O=C(/C=C/c1cn(CC(O)CN2CCCCCC2)c2ccccc12)c1ccc(Br)cc1 (stereo not given)	10µM*
COCCNC(=O)CCC1CCN(C(=O)c2ccccc2Cl)CC1	-3%
COc1ccc(C(=O)N2CCCCCCNC(=O)CC2)c(OC)n1	4%
O=C(COc1ccccc1)N(Cc1cccnc1)c1nc2ccc(F)cc2s1	15%
CCOc1ccc(C(=O)c2cn(CC(=O)Nc3ccc(Cl)cc3)c3cc4c(cc3c2=O)OCO4)cc1	-9%
Cc1ccccc1C(=O)Nc1sc2c(c1C(=O)N1CCCCC1)CCC(C(C)(C)C)C2 (stereo not given)	5.6µM*
CCOC(=O)c1ccc2ncc(C(=O)OCC)c(NCCc3ccc(OC)c(OC)c3)c2c1	8.9µM*
COc1ccc(-c2cn3c(n2)CO[C@@H](CNC(=O)C2CCCC2)C3)cc1	-21%[44.1 µM]
COC[C@@H]1CN(C(=O)c2ccc(C#N)cc2)C[C@H]1C(N)=O	9%
CCCn1c(C)cnc1C1CCN(S(=O)(=O)c2cn(C)cn2)C1 (stereo not given)	12%
Cc1ccc(NC(=O)CSc2nc3ccc(NC(=O)c4ccco4)cc3s2)c(C)c1	-8%
CC1=C(c2ccc(F)cc2)S(=O)(=O)N=C1N1CCC(C(=O)NCCc2ccccc2)CC1	i
Cc1ccc(-c2cc(C(=O)NCCN3CCN(C)CC3)n(C)c2)cc1	-15%
Cn1ncc(N2CCC(NC(=O)CC3CCCC3)CC2)cc1=O	-11%
CCCCN(C)S(=O)(=O)c1ccc(C(=O)Nc2sc3c(c2C(=O)OCC)CCN(C(C)C)C3)cc1	6.3µM*
Cc1ccccc1C(=O)Nc1ccc([C@H]2OCC(=O)N(Cc3ccncc3)[C@@H]2CO)cc1	17%[44.1 µM]
Cn1c(CNC(=O)CC2CCOCC2)nc2ccccc21	62%
O=S(=O)(Nc1ccc(Br)cc1F)c1ccc2nc(-c3ccccc3)[nH]c2c1	3%
O=C(C1CC=CC1)N1CCc2nn(Cc3ccccc3)c(=O)n2CC1	20%
COc1ccc(C2Cn3nnc(-c4noc(COc5cccc(C)c5)n4)c3CO2)cc1 (stereo not given)	10µM*
CC(C)c1noc(CC2CCN(C(=O)c3ccc(C(C)(C)C)cc3)CC2)n1	7.9µM*
Cc1cccc(NC(=O)C(=O)NCC(c2ccc3c(c2)OCO3)N2CCN(C)CC2)c1C (stereo not given)	-23%
SMILES	Pf Dd2 inh
c1ccc(COc2ccc(CN3CCN(C4CCNC4)CC3)cc2)cc1 (stereo not given)	8.9µM*
COc1ccc(-n2nc(C(=O)N(C)c3cccc(C(F)(F)F)c3)c3c4ccccc4n(C)c3c2=O)cc1	8%
Cc1ccc(NC(=O)N2CCCCCCNC(=O)CC2c2ccccc2)cc1C (stereo not given)	-6%
CCOC(=O)c1ccccc1NC(=O)Cn1c(=O)n(-c2ccc(CC)cc2)c(=O)c2c(C)c(C(=O)N(C)C)sc21	-21%
Cc1cccn2c(=O)cc(COc3cccc(NC(=O)Nc4cccc(Cl)c4)c3)nc12	i
CC(C)(C)OC(=O)N1CC(Nc2ccc(Oc3ccccc3)cc2)C1	15%
CC(=O)NC[C@H]1O[C@@H](Cc2nc(-c3ccc(OC(F)(F)F)cc3)no2)[C@H](O)[C@@H]1O	-20%[44.1 µM]
Cc1ccccc1Nc1nnc(-c2ccc(C)c(S(=O)(=O)N3CCOCC3)c2)c2ccccc12	31%
CC(=O)Nc1ccc(CN2CCC3(Cc4ccccc4NC3=O)C2)cc1 (stereo not given)	i
Cc1cccc(Cn2c(CN3CCC(C(=O)NC(C)C)CC3)cc3ccccc32)c1	-18%
Cc1ccccc1CC(=O)N1CCC2(CC1)N(C)C(=O)CS2(=O)=O	-5%
COc1cc(-c2noc(-c3ncn4c3COC(c3ccc(F)cc3)C4)n2)cc(OC)c1OC (stereo not given)	11µM*
O=C(N[C@H]1CCN2C(=O)c3cc(-c4ccc(F)cc4F)ccc3NC(=O)[C@H]12)c1cnccn1	-14%
Cc1cc(C(=O)N2CCOc3ccc(CCC(N)=O)cc3C2)nn1C	-18%
O=C(c1cc(F)cc(F)c1)N1CC(c2nc(CCc3ccccc3)no2)C1	-14%
COc1cc(C)c2c(c1C)C[C@H](C(C)C(=O)NCc1cccs1)CC2 (stereo not given in full)	11µM*
CN1CC(=O)N(C2CCC2)Cc2c(NC3CCCCC3)ncnc21	i
CCN1C(=O)C2CC3(CCN(C(=O)c4ccc(OC)cc4)CC3)CN2C1=O (stereo not given)	-26%
Cc1ccc(C(=O)N2CCC3(CC2)CC(N(Cc2ccccc2)C2CC2)CCO3)cc1 (stereo not given)	i
CCN(CC)C(=O)CCc1ccc2c(c1)CN(C(=O)NC(C)C)CCO2	-5%

Screens deposited in PubChem BioAssay by National Center for Advancing Translational Sciences (NCATS).
